Screening data deposited in PubChem BioAssay by National Center for Advancing Translational Sciences (NCATS).
NPR1 antag – blocks ANP-stimulated signaling of human Npr1 receptor; P16066; HEK293 hNpr1 GloSensor cGMP, ANP-stimulated luminescence; Potency, µM (highest dose often 46.3 µM), usual class: inhibitors; 76,000 tested, 1.6% active; AID 1347048; calls by dose curve; also: nearly all actives have a fitted effect of over 60% in size
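HEK293 cells stably expressing human Npr1 and cGMP GloSensor pGS-40F, loaded 2 h with 2% GloSensor reagent, given compound 30 min at room temperature. Luminescence read before and 20 min after 0.1 nM hNppA.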
HEK cytotox – kills HEK 293 cells; HEK 293 viability, ATP luminescence (CellTiter-Glo), 48-72 h; Potency, µM (series often up to 115 µM), most hits filed as inhibitors; 94,000 tested, 6.6% active; AID 1345083; also: nearly all actives have a fitted effect of over 60% in size
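qHTS cytotoxicity; HEK 293, 250 cells/well; compound pinned; 48 or 72 hr, 37 degree Celsius, 5% CO2, 95% humidity; CellTiter-Glo, 10 min RT; luminescence (ATP).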
NIH3T3 tox – kills NIH 3T3 cells; Potency, µM (series often up to 96.7 µM), most hits filed as inhibitors; 94,000 tested, 4.3% active; AID 1345082; NIH 3T3 viability, CellTiter-Glo ATP luminescence, 48-72 h; also: nearly all actives have a fitted effect of over 55% in size
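Viability of NIH 3T3 cells after 48 or 72 hr compound treatment at 37 °C was assessed by CellTiter-Glo, with luminescence imaged following a 10 min room-temperature step.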
FLuc inh – blocks purified firefly luciferase enzyme activity | purified P. pyralis luciferase, luminescence, biochemical | Potency, µM (highest dose often 115 µM), hits mostly inhibitors | 76,000 tested, 2.5% active; also: nearly all actives have a fitted effect of over 65% in size
Target sequence (P08659 whole entry, looked up): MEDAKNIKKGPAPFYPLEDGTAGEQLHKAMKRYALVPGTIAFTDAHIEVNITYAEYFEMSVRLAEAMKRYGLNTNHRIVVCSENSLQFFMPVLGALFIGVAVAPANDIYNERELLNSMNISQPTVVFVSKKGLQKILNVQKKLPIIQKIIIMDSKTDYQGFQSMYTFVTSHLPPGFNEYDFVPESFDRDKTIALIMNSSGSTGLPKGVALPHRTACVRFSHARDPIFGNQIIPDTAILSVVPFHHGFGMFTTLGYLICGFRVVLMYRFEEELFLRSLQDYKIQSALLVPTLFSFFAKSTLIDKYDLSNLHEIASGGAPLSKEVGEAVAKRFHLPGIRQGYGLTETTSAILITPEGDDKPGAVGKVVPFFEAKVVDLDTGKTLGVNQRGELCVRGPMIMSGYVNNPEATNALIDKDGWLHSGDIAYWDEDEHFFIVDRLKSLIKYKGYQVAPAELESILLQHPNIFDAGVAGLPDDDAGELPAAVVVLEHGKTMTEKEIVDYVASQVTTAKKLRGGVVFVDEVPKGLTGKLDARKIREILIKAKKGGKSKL
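Cell-free enzyme assay, 10nM P. pyralis luciferase, luciferin and ATP each at 10uM. Inhibition profiled over a 6-point titration, read as luminescence.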
Npr1 antag conf – confirmation of human Npr1 natriuretic peptide receptor antagonists; shares compounds with NPR1 antag; HEK293 hNpr1 cGMP GloSensor luminescence, ANP-stimulated; Potency, µM (series often up to 57.6 µM), hits mostly inhibitors; 1,400 tested, 76% active; calls by dose curve; also: nearly all actives have a fitted effect of over 70% in size
Npr2 selectivity – antagonizes human Npr2, subtype selectivity check; shares compounds with NPR1 antag; HEK293 hNpr2 GloSensor cGMP luminescence, CNP-stimulated; Potency, µM (titrated, usually from 57.6 µM), usual class: inhibitors; 1,400 tested, 67% active; AID 1347046; calls by dose curve; also: nearly all actives have a fitted effect of over 70% in size
FLuc counter – inhibits firefly luciferase, false Npr1 antagonist flag; shares compounds with NPR1 antag; purified FLuc enzyme, luminescence, Km substrate; Potency, µM (series often up to 57.6 µM), actives largely listed as inhibitors; 1,400 tested, 0.7% active; AID 1347047
GloSensor ctrl – reduces cGMP signal in GloSensor control cells | shares compounds with NPR1 antag | HEK293 GloSensor cGMP, SNP-stimulated, luminescence | Potency, µM (series often up to 57.6 µM), hits mostly inhibitors | 1,400 tested, 69% active | AID 1347051; calls by dose curve; also: nearly all actives have a fitted effect of over 70% in size
Each line names hits and unclear results; the compound was inactive in the other large screens (follow-up assays come after a bar, where shown). Only some compounds are listed: those with a hit (about 11% of all), similar ones and a draw of the others. Unless noted, calls follow the shape of the dose curve; as a rule, active = well fitted curve in the direction sought with a large enough effect; inconclusive = small, poorly fitted or top-dose-only effect, or another doubt; inactive = no such curve, though single readings can be large; an effect the other way counts as inactive or inconclusive.

COc1ccc(-c2ccc(C(=O)N3CCN(C(=O)c4ccc(Cl)nc4)CC3)cc2)nn1	none (no result: NPR1 antag, FLuc inh)
Cc1noc(C)c1-c1cnc(Nc2ccc(F)cc2)c2c1CCO2	HEK cytotox inconclusive, NIH3T3 tox inconclusive
O=C1NCCOCCN(C(=O)Cc2c[nH]c3ccccc23)[C@H]2CCC[C@@H]12	none
Cc1oc(C2CCN(C(=O)c3cc(CN4CCOCC4)on3)CC2)nc1C(=O)N1CCCC1	none (no result: NPR1 antag, FLuc inh)
COc1ccc(CC(=O)N2CCC(Cc3nc(-c4ccc(F)cc4)no3)CC2)cc1	NPR1 antag 5.6µM, HEK cytotox inconclusive, NIH3T3 tox inconclusive | Npr1 antag conf 7.7µM | Npr2 selectivity 6.9µM | FLuc counter inactive | GloSensor ctrl 6.1µM
O=C(Nc1ccc(Oc2ccccc2)cc1)O[C@@H]1CO[C@H]2[C@@H]1OC[C@@H]2NS(=O)(=O)c1ccc(Cl)cc1	NPR1 antag inconclusive, HEK cytotox 35µM, NIH3T3 tox 32µM | Npr1 antag conf 11µM | Npr2 selectivity 12µM | FLuc counter inactive | GloSensor ctrl 9.7µM
Cc1nn2c(c1-c1ccccc1[S+](C)(=O)[O-])N(CCC(C)C)CCC2	NPR1 antag 11.2µM, HEK cytotox inconclusive, NIH3T3 tox inconclusive | Npr1 antag conf 3.14µM | Npr2 selectivity 8.86µM | FLuc counter inactive | GloSensor ctrl 3.14µM
COc1ccc(-c2[nH]nc3ncc(C(=O)N4C[C@@H](C)O[C@@H](C)C4)nc23)c(C)c1	HEK cytotox inconclusive, NIH3T3 tox inconclusive
COc1ccc(-c2cccc(C(=O)N3CCN(C(=O)NC4CCCC4)CC3)c2)nn1	none (no result: NPR1 antag, FLuc inh)
COc1ccc(CCC(=O)N2CCC(Cc3nc(-c4ccc(OC)cc4)no3)CC2)cc1	NPR1 antag 11µM, HEK cytotox inconclusive, NIH3T3 tox inconclusive | Npr1 antag conf 17µM | Npr2 selectivity 17µM | FLuc counter inactive | GloSensor ctrl 12µM
CN(C)C[C@@H]1CN(S(C)(=O)=O)C[C@H]1NC(=O)c1ccc(Cl)cc1	none
Cc1ccccc1NC(=O)c1cnc2c(c1)N(C(=O)Cc1cn(C)c3ccccc13)CCC2	HEK cytotox inconclusive, NIH3T3 tox inconclusive
CC1=C(C(=O)OC(C)C)C(c2ccccc2Cl)N2C(CC(=O)NCC3CC3)=CSC2=N1 (centres undefined)	NPR1 antag 11µM, HEK cytotox inconclusive, NIH3T3 tox inconclusive | Npr1 antag conf inconclusive | Npr2 selectivity 22µM | FLuc counter inactive | GloSensor ctrl inconclusive
CCN1CCC2(CCC1=O)CN(Cc1nc(CCOC)no1)CCN2C (centres undefined)	none
O=C(C1CCCC1)N1CCC(c2nn(-c3ccccn3)c(=O)[nH]2)CC1	none (no result: NPR1 antag, FLuc inh)
COCCOc1ncccc1-c1noc([C@@H]2CCCN2Cc2cccc(C#N)c2)n1	HEK cytotox inconclusive
O=C(Nc1ccc(Oc2ccccc2)cc1)O[C@@H]1CO[C@H]2[C@@H]1OC[C@@H]2NC(=O)c1ccc(C(F)(F)F)cc1	NPR1 antag 11µM, HEK cytotox inconclusive, NIH3T3 tox inconclusive | Npr1 antag conf 22µM | Npr2 selectivity 14µM | FLuc counter inactive | GloSensor ctrl 15µM
Cc1csc(NC(=O)c2cnc3c(c2)N(C(=O)Cc2ccc(C(C)C)cc2)CCC3)n1	NPR1 antag 22µM, HEK cytotox 35µM, NIH3T3 tox inconclusive | Npr1 antag conf 31µM | Npr2 selectivity 35µM | FLuc counter inactive | GloSensor ctrl 28µM
O=C1Cc2c(-c3ccccc3OCc3ccccc3)n[nH]c2CN1CCOc1ccccc1	HEK cytotox inconclusive, NIH3T3 tox inconclusive
COc1ccc(CCC(=O)N2CCC[C@H]2c2nc(-c3ccccc3Cl)no2)cc1	NPR1 antag 13µM, HEK cytotox inconclusive, NIH3T3 tox inconclusive | Npr1 antag conf 24µM | Npr2 selectivity inconclusive | FLuc counter inactive | GloSensor ctrl 27µM
CCc1nc2c(c(-c3ccc(O)cc3)n1)CN(Cc1ccc(OC)cc1)CC2	HEK cytotox inconclusive
Cn1cc(CC(=O)N2CCCc3ncc(C(=O)Nc4cccc(Cl)c4)cc32)c2ccccc21	HEK cytotox inconclusive, NIH3T3 tox inconclusive | Npr1 antag conf inactive | Npr2 selectivity inactive | FLuc counter inactive | GloSensor ctrl inactive
COc1ccc(C(=O)N2CCCN(c3cc(-c4ccccc4)[nH]n3)CC2)c(C)c1	NPR1 antag 11.2µM, HEK cytotox inconclusive, NIH3T3 tox inconclusive | Npr1 antag conf 17.2µM | Npr2 selectivity 19.3µM | FLuc counter inactive | GloSensor ctrl 17.2µM
CCOC(=O)[C@H]1C[C@]2(CCCCNC2=O)N(C(=O)COc2ccccc2)[C@H]1c1ccccc1	NIH3T3 tox inconclusive (no result: NPR1 antag, FLuc inh)
CN(C)C(=O)N1C2CCC1CN(c1ccc(C(F)(F)F)cc1)C2	HEK cytotox inconclusive, NIH3T3 tox inconclusive (no result: NPR1 antag, FLuc inh) | Npr1 antag conf 24µM | Npr2 selectivity 19µM | FLuc counter inactive | GloSensor ctrl 15µM
O=C1c2ccccc2CN1C1CCN(Cc2ccc(C(F)(F)F)cc2)CC1	HEK cytotox inconclusive, NIH3T3 tox inconclusive (no result: NPR1 antag, FLuc inh) | Npr1 antag conf 21.7µM | Npr2 selectivity 24.3µM | FLuc counter inactive | GloSensor ctrl 19.3µM
Cc1ccc(CN2CCc3oc(C)c(C(=O)N4CCSCC4)c3C2)cc1	HEK cytotox inconclusive
Fc1ccc(CN2CCOC[C@H]2c2ncc(-c3ccc(F)cc3)[nH]2)cc1	NPR1 antag inconclusive, HEK cytotox inconclusive, NIH3T3 tox inconclusive | Npr1 antag conf inconclusive | Npr2 selectivity inconclusive | FLuc counter inactive | GloSensor ctrl inconclusive
O=C(Nc1ccccc1)c1cnc2c(c1)N(C(=O)Cc1ccc(O)cc1)CCC2	NPR1 antag 28µM, HEK cytotox inconclusive | Npr1 antag conf 35µM | Npr2 selectivity 35µM | FLuc counter inactive | GloSensor ctrl 35µM
COc1ccc(-c2noc(CC3CCN(C(=O)Cc4ccccc4OC)CC3)n2)cc1	NPR1 antag inconclusive, HEK cytotox inconclusive, NIH3T3 tox inconclusive | Npr1 antag conf 22µM | Npr2 selectivity 19µM | FLuc counter inactive | GloSensor ctrl 22µM
COc1ccc(-c2ccnc(N[C@H]3CO[C@H]4[C@@H]3OC[C@H]4OC(=O)Nc3ccc(C(C)=O)cc3)n2)cc1	NPR1 antag 10µM, HEK cytotox inconclusive | Npr1 antag conf 10.9µM | Npr2 selectivity 15.3µM | FLuc counter inactive | GloSensor ctrl 9.68µM
COCCNC(=O)c1cc(-c2ccccc2OC)c2nncn2n1	none (no result: NPR1 antag, FLuc inh)
COc1cc2nc(C)n(CC(=O)NC3CCCc4c3[nH]c3ccccc43)c(=O)c2cc1OC (centres undefined)	HEK cytotox inconclusive, NIH3T3 tox inconclusive
COCCNC(=O)C1(C)CN(C)Cc2ccc(Nc3ccccc3)nc21 (centres undefined)	HEK cytotox inconclusive
CC(=O)Nc1ccc(CN2CCCC(c3nc4ccc(F)cc4c(=O)[nH]3)C2)cc1 (centres undefined)	HEK cytotox inconclusive, NIH3T3 tox inconclusive
